Values joined by “and” are separate entries in the source; they are usually repeats but may differ in a detail not shown here. Identical values can stand only once. In all, about 330,000 compounds went through this assay and about 1,900 (0.58%) were called active. About 4% were inconclusive and are not listed. These entries were drawn from the full list. Potency and affinity values are given separately. Unmarked numbers belong to inactive results. Cut-off read from the data, not from the text of the source: inconclusive = inhibition above about 70% without an active follow-up result; inactive = below that.
test: M. tuberculosis growth inhibition, HTS (AID 449762);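 note: bacterial growth assessed after seven days of incubation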; details: M. tuberculosis H37Rv growth inhibition, 7H9 media; at 25 µM; stronger effect = higher value

SMILES | inhibition
O=C(c1cnn(Cc2ccccc2)c1)N1CCN(S(=O)(=O)/C=C/c2ccccc2)CC1 | 6.35%
COCC(=O)Nc1sc2c(c1C(=O)OC)CCC(C)C2 (configuration not stated) | 9.87%
COC(=O)c1c(NC(=O)CN2CCOCC2)sc2c1CCC(C)C2 (configuration not stated) | 3.32%
COCC(=O)Nc1cccc(-c2ccc3nncn3n2)c1 | 0.62%
CCCCCc1ccc(-c2cn(CC3CCCCC3)nn2)cc1 | 5.3%
CCn1cc(C(=O)NC(=S)Nc2ccccc2Br)cn1 | -4.11%
CCn1c(C)c(C)c2cc(C(=O)NC3CCCCCC3)ccc21 | 0.46%
CCn1c(C)nc2cc(C(=O)NNC(=O)Nc3cccc(Cl)c3)ccc21 | 2.59%
COc1ccc(-c2cc(C(=O)N/N=C/c3cccnc3)c3ccccc3n2)cc1 | -8.58%
CC(C)=CC(=O)N1CC[C@@H](N2CCN(c3ccccc3F)CC2)[C@H](O)C1 | -5.32%
COc1ccc(/C=N/Nc2nc(C)cc(-c3ccccc3)n2)c(OC)c1 | 7.29%
COc1ccccc1/C=N/Nc1cc(C)nc2ccc(C)cc12 | -11.1%
CC(C)Oc1cccc(OCCN2C(=O)c3ccccc3C2=O)c1 | 7.3%
NC(=S)NNC(=O)Nc1ccc(Cl)c(Cl)c1 | -11.5%
NC(=S)NNc1ccnc2cc(Cl)ccc12 | 41.1%
CCOc1ccccc1N1CCN(CC(O)COCc2cccs2)CC1 (configuration not stated) | 7%
C=CCn1c(CCCOc2ccc(Cl)cc2Cl)nnc1SCC(=O)Nc1nccs1 | -6.64%
O=C(O)/C=C/C(=O)N1CCN(Cc2ccc3c(c2)OCO3)CC1 | -4.14%
O=C(/C=C/c1cccs1)N1CCN(Cc2ccc3c(c2)OCO3)CC1 | 49.9%
C=CCn1c(SCC(=O)N(CC)CC)nc(O)cc1=O | 1.96%
COc1cccc(/C=N/NC(=O)CNC(=O)/C=C\c2ccccc2)c1O | 0.24%
O=C(Nc1ccccc1Cl)c1ccc(Cl)cc1Cl | 64.5%
O=C(O)CN1C(=O)CSC1=S | 3.79%
O=C(O)CCCCCN1C(=O)CSC1=S | -1.88%
O=C(CN1CCN(Cc2ccccc2F)C1=O)NCC1CCCO1 (configuration not stated) | 1.03%

SMILES | inhibition
O=C(CCc1c[nH]c2ccccc12)OCC(=O)N1CCN(S(=O)(=O)c2ccccc2)CC1 | 43.2%
Cc1ccc(S(=O)(=O)N2CCN(C(=O)CCc3c[nH]c4ccccc34)CC2)cc1 | -4.25%
COc1cc(CNC(C)c2ccccc2)c(Br)cc1OCC(N)=O (configuration not stated) | -3.38%
c1ccc(-c2cn3c(n2)SCC3)cc1 | -1.11%
Oc1ccc(-c2cn3c(n2)SCC3)cc1 | -2.38%
COc1ccc(NC(=O)c2cc(-c3ccc(C)cc3)on2)cc1OC | -6.33%
COc1cc2c(cc1OC)C(C1C(=O)CCCC1=O)N(C(=O)CCl)CC2 (configuration not stated) | 2.64%
COc1cc2c(cc1OC)C(c1cc(Br)ccc1O)N(C(C)=O)CC2 (configuration not stated) | -0.81%
Cc1ccc(S(=O)(=O)N2[C@@H](c3ccc(Br)cc3)C(C(=O)O)=CC[C@H]2c2ccc3c(c2)OCO3)cc1 | 3.53%
CCOC(=O)c1cnc(SC2CC(=O)N(c3ccc(C)cc3)C2=O)nc1N (configuration not stated) | -12.6%
CCOC(=O)c1cnc(SC2CC(=O)N(c3ccccc3)C2=O)nc1N (configuration not stated) | -5.11%
CC(C)(C)OC(=O)C[C@H]1C/C=C\C[C@H](CC(=O)NCCO)C(=O)N2CCC[C@@H]2COC1=O | 2.79%
CSc1ccc(CN2CCC(CO)(Cc3ccc(Cl)cc3)CC2)cc1 | 2.5%
CNC(=O)NC(=O)COC(=O)CCc1nc(=O)c2ccccc2n1C | 2.07%
Cn1nnnc1Sc1ncnc2scc(-c3cccc4ccccc34)c12 | 61.1%
Cn1nnnc1Sc1ncnc2scc(-c3ccccc3)c12 | 15.1%
COc1cc(C(=O)Nc2cccc(-n3cnnn3)c2)cc(OC)c1OC | -9.02%
Cc1ccc(-c2nn(-c3ccccc3)cc2C=C2C(=O)CC(C)(C)CC2=O)cc1 | 28.4%
CC1(C)CC(=O)C(=Cc2cn(-c3ccccc3)nc2-c2ccccc2)C(=O)C1 | 14.4%
CC1C=CCC2C(=O)N(c3cccc(C(=O)NCc4ccccc4)c3)C(=O)C12 (configuration not stated) | 0.47%
COc1ccc(-c2cn3cc(Cl)ccc3n2)cc1OC | 35.8%
COc1ccc(-c2cn3cc(C)ccc3n2)cc1OC | -0.94%
Cc1ccc(CN(C)C(=O)C2CCC(=O)N(C3CCCCCC3)C2)cc1 (configuration not stated) | 0.77%
OCCC1CN(Cc2cccn2-c2cccnc2)CCN1C1CCCCC1 (configuration not stated) | -3.37%
CO/N=C/NC(=O)NOCc1c(Cl)cccc1Cl | -5.31%

SMILES | inhibition
NC(=O)NOCc1c(Cl)cccc1Cl | -2.55%
CN(C(=O)c1ccc2nc(N)sc2c1)c1ccccc1 | -7.17%
COc1ccc(NC(=O)/C(=C\c2cccs2)NC(=O)c2ccco2)cc1 | 6.87%
CCOC(=O)N1CCN(C(=O)CCCN2C(=O)CSc3nc(C)cc(C)c32)CC1 | 0.43%
COc1ccc(CS(=O)(=O)/C(Cl)=C(/Cl)C(=O)Nc2ccc(OC)nc2)cc1 | 35%
COc1ccc(NC(=O)CCl)cn1 | 55.6%
COc1ccc(S(=O)(=O)N2CCOCC2)cc1NC(=O)CCCOc1ccc(Cl)cc1C | -8.9%
COc1ccc(-n2c(-c3ccc(Cl)cc3)c[n+]3c2CCCCC3)cc1 | -4.69%
COc1ccccc1-n1c(-c2ccccc2)c[n+]2c1CCc1ccccc1-2 | 10.8% and 4.8%
O=c1cccc2n1C[C@@H]1C[C@@H]2CN(CC(O)c2ccc([N+](=O)[O-])cc2)C1 (some centres not stated) | 9.8%
COc1ccccc1C(=O)COC(=O)c1cc([N+](=O)[O-])ccc1N1CCOCC1 | 32.4%
Cc1cccn2c(Nc3ccccc3)c(-c3ccccn3)nc12 | 67.1%
Cc1ccccc1Nc1c(-c2ccccn2)nc2c(C)cccn12 | 1.32%
CCSc1nnc(-c2ccc(S(=O)(=O)NCc3cccs3)cc2)o1 | -2.17%
Cc1ccc(C(=O)CSc2nnc(-c3c[nH]c4ccccc34)o2)cc1 | 0.92%
CCN(CC)C(=O)CSc1nnc(-c2c[nH]c3ccccc23)o1 | 1.41%
COc1ccccc1-c1nnc(SCC(=O)Nc2ccc(Cl)cc2Cl)o1 | -3.38%
CCN(CC)C(=O)CSc1nnc(-c2ccc(S(=O)(=O)NCc3ccccc3Cl)cc2)o1 | 5.34%
CSc1nnc(-c2ccc(Cl)cc2Cl)o1 | 26.3%
C/C(=N\O)c1noc(C)c1C(=O)Nc1nccs1 | -2.68%
O=S(=O)(c1cccc(-c2cn3ccccc3n2)c1)N1CCCCC1 | 0.63%
CCOC(=O)[C@H]1NN=C(C(=O)OC)[C@@H]1c1ccccc1 | -5.97%
COCCOC(=O)N/C=C\c1nc2ccccc2c(=O)[nH]1 | -1.7%
COc1ccc(C2C(C(=O)N3CCN(C)CC3)c3cc(OC)c(OC)cc3C(=O)N2C)cc1 (configuration not stated) | 11%
CC(=O)c1ccc(NC(=O)C(C)O/N=C(\N)c2ccccc2)cc1 (configuration not stated) | 1.95%

SMILES | inhibition
CCCc1ccc(-c2cc(C(=O)NC3=NCCS3)c3ccccc3n2)cc1 | -0.06%
CC1CCCC(NC(=O)COC(=O)c2ccc(S(=O)(=O)N3CCOCC3)cc2)C1C (configuration not stated) | -1.74%
Cc1ccc(C(=O)NNC(=O)c2csc(N3CCOCC3)n2)o1 | 0.22%
Cc1nn(-c2ccc(F)cc2F)c2c1-c1nc(N3CCCC3)ncc1CC2 | 69.4%
Cc1nn(-c2ccccn2)c2c1-c1nc(N)ncc1CC2 | 0.53%
CCO/C=N/Nc1nc(C(F)(F)F)nc2c1cnn2Cc1ccccc1 | 60.4%
COc1ccc(OC)c(NC(=O)c2ccc(OCC(=O)N3CCOCC3)c(OC)c2)c1 | 1.16%
CCNc1nc(CN2CCCCC2)nc2scc(-c3ccccc3)c12 | 40.7%
CN(Cc1ccccc1)c1nc(CN2CCOCC2)nc2scc(-c3ccccc3)c12 | 5.04%
O=C(Nc1ccccc1[N+](=O)[O-])C1=C(O)CCn2c1nc1ccccc12 | -3.87%
Cc1ccc(NC(=O)NCc2nc3ccccc3n2C)cc1 | -2.85%
COC(=O)CN1C(=O)N(c2ccccc2)C(N(O)C(=O)Nc2ccccc2)C1(C)C (configuration not stated) | 2.21%
COc1ccc(Nc2nc(N3CCN(S(C)(=O)=O)CC3)nc3ccccc23)c(OC)c1 | 2.78%
COc1ccc(Nc2nc(N3CCN(C)CC3)nc3ccccc23)c(OC)c1 | -4.21%
C=CCNC(=O)CN1C2CCCC1CC(NC(=O)c1ccccc1C)C2 (configuration not stated) | -6.37%
O=C(COC(=O)c1ccccc1N1C(=O)C2C3CCC(C3)C2C1=O)c1ccccc1 (configuration not stated) | -3.76%
COc1cc([N+](=O)[O-])ccc1NC(=O)CN1CCc2cc(OC)c(OC)cc2C1 | 6.98%
CCOC(=O)C(NCCCCl)c1ccccc1 (configuration not stated) | 0.32%
COc1ccccc1OCCCCN1CCCCC1 | 2.93%
COc1ccccc1OCCOCCN1CCCC1 | -4.15%
CCCc1cc(NC(=O)COC(=O)c2nccnc2N)n(-c2ccccc2)n1 | 50.9%
CCCc1cc(NC(=O)COC(=O)c2ccc(O)cc2O)n(-c2ccccc2)n1 | -2.82%

— PubChem BioAssay AID449762 (Southern Research Specialized Biocontainment Screening …, 2010)
